Records with an inconclusive call do not appear. Active and inactive are the calls of the source. Unless noted, the call rests on the fitted dose curve.
Key:
[1] = Primary qHTS for inhibitors of SARS-S pseudo-typed particle cell entry (AID 1479145); details: outcome: dose series up to 57.1 µM unless noted; further: nearly all actives have a fitted effect of over 45% in size
[2] = Primary qHTS for Huh7 cytotoxicity: counterscreen for inhibitors of MERS-S pseudotyped particle cell entry (AID 1479147); details: outcome: dose series up to 57.1 µM unless noted
[3] = Primary qHTS for inhibitors of MERS-S pseudo-typed particle cell entry (AID 1479149); details: outcome: dose series up to 57.1 µM unless noted; further: nearly all actives have a fitted effect of over 60% in size
[4] = Primary qHTS for Vero E6 cytotoxicity: counterscreen for inhibitors of SARS-S pseudo-typed particle cell entry (AID 1479150); details: outcome: dose series up to 57.1 µM unless noted
[5] = Confirmatory qHTS to identify inhibitors of SARS-CoV-2 cell entry (AID 1645844); further: potency means the concentration at half of the fitted maximal effect; nearly all actives have a fitted effect of over 45% in size
Procedure, shortened: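 Using stable human ACE2 Expi293F cells, compounds preincubated 1 hr before spike pseudoparticle infection; luciferase signal after 48 hr at 37C, 5% CO2, normalised to spike PP and no-fusion-protein PP wells.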

[6] = Cytotoxicity counterscreen for inhibitors of SARS-CoV-2 cell entry (AID 1645845); details: outcome: dose series up to 57.1 µM unless noted; further: series mostly up to about 57 µM; nearly all actives have a fitted effect of over 50% in size
Procedure, shortened: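 After a 15 min room-temperature ATPLite 1step step, luminescence reflected ATP remaining in HEK293-ACE2 cells exposed to compound for 1 h plus 48 h at 37 C, with percent activity set by cell and no-cell controls.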

[7] = VSVG counterscreen qHTS to identify inhibitors of SARS-CoV-2 cell entry (AID 1645847); further: potency means the concentration at half of the fitted maximal effect; nearly all actives have a fitted effect of over 65% in size
Procedure, shortened: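 Expi293F/hACE2 cells, overnight plating; cpd 1 h, 37C/5% CO2; + VSV-G PP (MLV pseudotyping), 48 h; supernatant removed, Bright-Glo luciferase read. Norm: VSV-G PP and bald PP wells.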

[8] = target: Glutathione peroxidase 1 (Homo sapiens) (UniProt P07203); assay: Primary qHTS Assay for Inhibitors of Recombinant Selenoprotein Glutathione Peroxidase 1 (GPX1) (AID 1845191; active means well fitted inhibition curve with a large enough effect; further: nearly all actives have a fitted effect of over 65% in size)
Sequence of Glutathione peroxidase 1 (Homo sapiens) (P07203 whole entry, looked up): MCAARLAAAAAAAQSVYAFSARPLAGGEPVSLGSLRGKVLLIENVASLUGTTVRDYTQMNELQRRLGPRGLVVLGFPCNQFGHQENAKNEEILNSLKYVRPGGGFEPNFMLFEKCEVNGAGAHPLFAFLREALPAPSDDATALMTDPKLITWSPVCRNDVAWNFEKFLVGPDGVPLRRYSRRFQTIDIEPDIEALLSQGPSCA
Procedure, shortened: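 GPX1 10 nM, GR 100 nM, GSH 1 mM, NADPH 0.5 mM, CHP 0.5 mM (final). 30-min cpd preincubation, RT. Ex340/Em450 read t=0, t=15 min.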

[9] = target: Phospholipid hydroperoxide glutathione peroxidase GPX4 (Homo sapiens) (UniProt P36969); assay: Primary qHTS Assay for Inhibitors of Recombinant Selenoprotein Glutathione Peroxidase 4 (GPX4) (AID 1845192; active means well fitted inhibition curve with a large enough effect; further: series mostly up to about 50 µM; nearly all actives have a fitted effect of over 65% in size)
Sequence of Phospholipid hydroperoxide glutathione peroxidase GPX4 (Homo sapiens) (P36969 whole entry, looked up): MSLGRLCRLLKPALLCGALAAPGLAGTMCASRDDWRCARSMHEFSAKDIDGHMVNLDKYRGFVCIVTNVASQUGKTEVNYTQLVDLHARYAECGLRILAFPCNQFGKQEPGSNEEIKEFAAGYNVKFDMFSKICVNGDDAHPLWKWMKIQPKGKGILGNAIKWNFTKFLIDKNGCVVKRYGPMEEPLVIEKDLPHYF
Procedure, shortened: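 qHTS, GR-coupled: GPX4 200 nM + cpd 30 min RT → GSH 1 mM, NADPH 0.5 mM, GR 100 nM → CHP 0.5 mM start; fluor 340/450 at t0 and t15 min; no-enzyme wells as control.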

Measured: Potency

O1[As]2O[As]1O2
active: [5] 19.2 µM | [7] 15.2 µM
inactive: all other assays above

CNC(=O)c1c(I)c(C(=O)NCC(=O)Nc2c(I)c(C(=O)O)c(I)c(C(=O)NCCO)c2I)c(I)c(N(C)C(C)=O)c1I
inactive: [1] | [2] | [3] | [4]

CCO/N=C(\C(=O)N[C@@H]1C(=O)N2C(C(=O)O)=C(Sc3nc(-c4cc[n+](C)cc4)cs3)CS[C@H]12)c1nsc(NP(=O)(O)O)n1
inactive: [1] | [2] | [3] | [4] | [6]
